Many of the other results were omitted from the sample, so hits are more common in it than they were.
Shiga toxin inh = blocks Shiga toxin action in Vero cells; Vero cells, Shiga toxin protein synthesis inhibition reporter; actives 9.2% (n = 290,000); inhibition, % at 38.7 µM; in the data active = inhibition mostly above about 28%, no sharp cut-off; inactive = mostly below about 43%; note: 0% is about no effect
Sm TGR block = blocks Schistosoma mansoni thioredoxin glutathione reductase | purified TGR, DTNB reduction, TNB absorbance 405 nm | Potency, µM (titrated, usually from 114 µM), without a hit: at the highest dose activity change, negative = inhibition, actives largely listed as inhibitors | actives 3% (n = 360,000) | AID 485364; note: potency is the fitted concentration of half-maximal effect; % is set by controls: 0 for no effect and ±100 for the full control effect; nearly all actives have a fitted effect of over 60% in size
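Kinetic colorimetric format: TGR-catalysed, NADPH-driven DTNB reduction monitored via TNB absorbance. Enzyme dispensed at 20 nM; compound exposure 15 min at room temperature before reaction start.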
TbPYK inhibitor = T. brucei pyruvate kinase inhibition. TbPYK enzyme, Kinase-Glo Plus ATP luminescence, 45 min. Q57TT1. AID 624173. Potency, µM (doses to about 76.8 µM), for the others: at the top dose activity, negative = inhibition, usual class: inhibitors. actives 0.12% (n = 410,000); note: potency is the fitted concentration of half-maximal effect; % is set by controls: 0 for no effect and ±100 for the full control effect; nearly all actives have a fitted effect of over 50% in size
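Quantitative HTS: titrated library compounds versus trypanosomal pyruvate kinase in TEA buffer (pH 7.2) containing KCl, MgCl2, BSA and Tween-20. Reactions were initiated with ADP, 130 uM final. Kinase-Glo Plus luminescence was read after 45 min at RT.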
Giardia FBPA inh = inhibitors of Giardia lamblia fructose-1,6-bisphosphate aldolase; purified Giardia FBPA; Potency, µM (series often up to 59.6 µM), for the others: at the highest dose activity, negative = inhibition, actives largely listed as inhibitors; actives 0.71% (n = 290,000); note: potency is the fitted concentration of half-maximal effect; % is set by controls: 0 for no effect and ±100 for the full control effect; nearly all actives have a fitted effect of over 55% in size
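Giardia FBPA (40 nM reagent) was preincubated 10 min at RT with compound (up to 57.5 uM final), then substrate plus GAPDH/TPI/NAD/arsenate coupling system with diaphorase/resazurin was added; resorufin fluorescence (525/598 nm) was read after 20 min.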
CHX counter = counter-screen for Shiga toxin inhibitors: cycloheximide protein synthesis inhibition; max response, %; cell reporter, cycloheximide protein synthesis inhibition counterscreen; actives 12% (n = 300,000); in the data active = max response mostly above about 13%, no sharp cut-off; inactive = mostly below about 14%; note: read at 38.3 µM for the half of the compounds with a filed dose; 0% is about no effect
LmPK inhibitor = inhibitors of Leishmania mexicana pyruvate kinase | actives 0.37% (n = 290,000) | AID 1721 | purified LmPK, Kinase-Glo ATP luminescence, 1 h | Potency, µM (highest dose often 57.5 µM), inactives show at the top dose activity change, negative = inhibition, usual class: inhibitors | Q27686; note: potency is the fitted concentration of half-maximal effect; % is set by controls: 0 for no effect and ±100 for the full control effect
Target sequence (Q27686 whole entry, looked up): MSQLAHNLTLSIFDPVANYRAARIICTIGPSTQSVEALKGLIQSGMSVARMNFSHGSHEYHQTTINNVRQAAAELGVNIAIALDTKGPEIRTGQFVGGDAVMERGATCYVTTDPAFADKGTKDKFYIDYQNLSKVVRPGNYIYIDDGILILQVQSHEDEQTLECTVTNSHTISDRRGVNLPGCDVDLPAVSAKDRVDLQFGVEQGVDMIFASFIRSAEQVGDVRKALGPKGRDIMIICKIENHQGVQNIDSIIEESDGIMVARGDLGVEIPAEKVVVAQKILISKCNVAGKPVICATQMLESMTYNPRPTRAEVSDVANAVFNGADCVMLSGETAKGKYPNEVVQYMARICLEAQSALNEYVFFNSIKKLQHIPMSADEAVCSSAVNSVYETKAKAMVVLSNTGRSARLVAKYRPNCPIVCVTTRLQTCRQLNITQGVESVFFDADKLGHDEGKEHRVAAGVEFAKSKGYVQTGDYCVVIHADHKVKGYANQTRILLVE
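qHTS format; LmPK 0.1 nM; substrates PEP 0.5 mM and ADP 0.1 mM. One-hour room-temperature incubation, then coupled luciferase luminescence; 0.5 nM enzyme wells mark activation.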
An asterisk follows results filed as active; [ ] = dose if it differs, or a comment. Unless noted, calls come from the whole dose curve; as a rule, active = well fitted curve in the direction sought with a large enough effect; inconclusive = small, poorly fitted or top-dose-only effect, or another doubt; inactive = no such curve, though single readings can be large; an effect the other way counts as inactive or inconclusive.

Screening CCCn1nnc(NC(=O)c2cc3ccccc3o2)n1 returned Shiga toxin inh 74*, Sm TGR block 39%, TbPYK inhibitor 1%, Giardia FBPA inh -6%, CHX counter 43* and LmPK inhibitor -2%.
For Cc1nn(C(=O)c2ccc3c(c2)OCO3)c(N)c1-c1ccccc1 the results were Shiga toxin inh 76*, Sm TGR block -2%, TbPYK inhibitor -1%, Giardia FBPA inh -7%, CHX counter 39* and LmPK inhibitor -10%.
Screening O=C(c1cc2cc(F)ccc2[nH]1)N1CCC2(CC1)OCCO2 returned Shiga toxin inh 50*, Sm TGR block -2%, TbPYK inhibitor -1%, CHX counter 30* and LmPK inhibitor 3%.
Screening COc1ccc(C2C=C(c3ccccc3)Nc3nc(NC(=O)/C=C/c4ccccc4)nn32)cc1 (stereo not drawn) returned Sm TGR block 1% and TbPYK inhibitor -24%.
Screening O=C(CSc1nnc2c(n1)[nH]c1ccccc12)Nc1nncs1 returned Shiga toxin inh -9, Sm TGR block 7%, TbPYK inhibitor 5%, Giardia FBPA inh -15%, CHX counter -6 and LmPK inhibitor 1%.
Screening CC(C)N=Cc1c(O)[nH]c2ccccc12 returned Shiga toxin inh -27, Sm TGR block 9%, TbPYK inhibitor -2%, Giardia FBPA inh 1%, CHX counter -1 and LmPK inhibitor -2%.
Screening O=C(N/N=C\C=C\c1ccc2c(c1)OCO2)C1COc2cc3ccccc3cc2O1 (stereo not drawn) returned Shiga toxin inh -16, Sm TGR block 4%, TbPYK inhibitor 3%, Giardia FBPA inh 2%, CHX counter -3 and LmPK inhibitor -1%.
Screening C/C(=N\NC(=O)c1cccc2ccccc12)c1cccs1 returned Shiga toxin inh 70*, Sm TGR block -32%, TbPYK inhibitor -6%, Giardia FBPA inh inconclusive, CHX counter 29* and LmPK inhibitor -2%.
Screening O=C(NC(=S)Nc1ccc(Br)cn1)c1cccs1 returned Shiga toxin inh 105*, Sm TGR block 4%, TbPYK inhibitor 3%, Giardia FBPA inh inconclusive, CHX counter 69* and LmPK inhibitor 1%.
CCNc1ncc2nc(CCc3ccccc3)c(=O)n(Cc3cccc(OC)c3)c2n1 was read as Giardia FBPA inh 9%.
Cc1ccc(NC(=O)Cn2cnc3sc(C)c(S(=O)(=O)N4CCN(c5ncccn5)CC4)c3c2=O)cc1F was read as Sm TGR block -1% and TbPYK inhibitor -2%.
For CCN(CC)S(=O)(=O)c1ccc(NC(=O)[C@H](CSCc2ccccc2)N2Cc3ccccc3C2=O)cc1 the results were Sm TGR block -2% and TbPYK inhibitor -1%.
For c1ccc2c(CCNc3ncnc4nc[nH]c34)cccc2c1 the results were Shiga toxin inh active, Sm TGR block 0%, TbPYK inhibitor 4%, Giardia FBPA inh -4%, CHX counter 31* and LmPK inhibitor -3%.
For CC(=O)c1ccc(OCc2cc(C(=O)N3CCCCCCC3)no2)cc1 the results were Shiga toxin inh 57*, Sm TGR block -8%, TbPYK inhibitor -2%, CHX counter 57* and LmPK inhibitor -8%.
Screening CN1C(=O)/C(=C\c2ccc(N3CCCCC3)o2)C(=O)NC1=S returned Shiga toxin inh 38*, Sm TGR block inconclusive, TbPYK inhibitor -7%, Giardia FBPA inh -4%, CHX counter 27* and LmPK inhibitor -18%.
`O=C(Nc1ccc2[nH]ncc2c1)c1ccc(F)cc1` gave Shiga toxin inh 55*, Sm TGR block 16%, TbPYK inhibitor -3%, Giardia FBPA inh -1%, CHX counter 19* and LmPK inhibitor -8%.
For CCC(C)c1ccccc1NC(=O)C(C)NCCN(C)C (stereo not drawn) the results were Shiga toxin inh -4, Sm TGR block 40µM*, TbPYK inhibitor 0%, Giardia FBPA inh inconclusive, CHX counter -1 and LmPK inhibitor 0%.
Cc1cccc(CC(=O)Nc2cccc(-c3nc4cccnc4s3)c2)c1 was read as Sm TGR block 3% and TbPYK inhibitor 3%.
For CCc1nc2oc3cc(OC)ccc3c(=O)c2c(=O)n1Cc1ccco1 the results were Shiga toxin inh -8, Sm TGR block 28µM*, TbPYK inhibitor 3%, Giardia FBPA inh 0%, CHX counter 8 and LmPK inhibitor -3%.
Screening Cn1c(=O)c2c(-c3ccccc3)n(Cc3ccccn3)cc2n(C)c1=O returned Shiga toxin inh -8, Sm TGR block 28µM*, TbPYK inhibitor -13%, Giardia FBPA inh -11%, CHX counter 3 and LmPK inhibitor -3%.
For COc1ccc(-c2csc(C)n2)cc1OC the results were Shiga toxin inh 1, Sm TGR block 1%, TbPYK inhibitor -8%, Giardia FBPA inh 1%, CHX counter 5 and LmPK inhibitor -2%.
For Cc1ccc(C(=O)N/N=C/c2cc(Br)ccc2O)cn1 the results were Sm TGR block 2%, TbPYK inhibitor 0%, Giardia FBPA inh -10%, CHX counter 16* and LmPK inhibitor 13%.
Screening O=C1CC(N2CCC(O)(c3ccc(Cl)cc3)CC2)C(=O)N1Cc1ccc(N2CCCC2=O)cc1 (stereo not drawn) returned Shiga toxin inh -12, Sm TGR block 32µM*, TbPYK inhibitor -3%, Giardia FBPA inh 9%, CHX counter 8 and LmPK inhibitor -1%.
Cc1cccc(N=C2NC(=O)/C(=C/C=C/c3ccco3)S2)c1C was read as Shiga toxin inh 16, Sm TGR block 10µM*, TbPYK inhibitor -17%, Giardia FBPA inh -29%, CHX counter 10 and LmPK inhibitor -2%.
CCOc1cc(C(=O)Nc2cc3c(cc2N2CCCC2)n(C)c(=O)n3C)cc(OCC)c1OCC was read as Shiga toxin inh -4, Sm TGR block -29%, TbPYK inhibitor 0%, CHX counter 3 and LmPK inhibitor 8%.
`COc1ccc(N(Cc2cccs2)C(=O)c2ccc(Br)o2)cc1` gave Sm TGR block -3% and TbPYK inhibitor 8%.
C/C(=N\NC(=O)c1ccncc1)c1c(O)n(Cc2ccccc2)c(=O)[nH]c1=O was read as Shiga toxin inh -13, Sm TGR block 0%, TbPYK inhibitor 4%, Giardia FBPA inh 25%, CHX counter 17 and LmPK inhibitor 5%.
Screening O=C(c1cc2ccccc2oc1=O)N(Cc1ccco1)Cc1cccs1 returned Shiga toxin inh 20, Sm TGR block 28µM*, TbPYK inhibitor -5%, Giardia FBPA inh 0%, CHX counter 17* and LmPK inhibitor 3%.
`CN1CCc2c1nc1ccccc1c2N` (tested in a mixture with another compound) gave Shiga toxin inh -2, Sm TGR block 2%, TbPYK inhibitor 1%, Giardia FBPA inh -11%, CHX counter 5 and LmPK inhibitor 4%.

Compound activity (PubChem BioAssay)
